# About 83,000 compounds went through this panel and 20% of them were active in at least one assay; those are over-represented in the sample as a whole.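 Values shown are percent growth following 48 h exposure of cells in 96-well plates to a single concentration of compound; below 10 was considered active.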 A number with no mark means an inactive call. The source made the active and inactive calls.
# How the values were obtained:
# Experiment in all cases: NCI-60 one-dose screen, 48 h (100 = growth as untreated, 0 = no growth, -100 = all killed)
# Conditions in all cases: 10 µM unless noted
# [1] = system: SR leukemia
# [2] = system: RPMI-8226 leukemia
# [3] = system: OVCAR-8 ovarian
# [4] = system: OVCAR-5 ovarian
# [5] = system: OVCAR-4 ovarian
# [6] = system: SK-OV-3 ovarian
# [7] = system: IGROV1 ovarian
# [8] = system: OVCAR-3 ovarian
# [9] = system: HS 578T breast
# [10] = system: NCI/ADR-RES ovarian
# [11] = system: T-47D breast
# [12] = system: BT-549 breast
# [13] = system: MDA-MB-435 melanoma
# [14] = system: SW-620 colon
# [15] = system: MCF7 breast
# [16] = system: HCT-116 colon
# [17] = system: HCC-2998 colon
# [18] = system: KM12 colon
Compound,growth [1],growth [2],growth [3],growth [4],growth [5],growth [6],growth [7],growth [8],growth [9],growth [10],growth [11],growth [12],growth [13],growth [14],growth [15],growth [16],growth [17],growth [18]
CC1c2ccccc2-c2ccccc2N1C (stereo not given),96.3%,90.5%,106%,101%,110%,101%,98.3%,104%,112%,108%,85.7%,103%,119%,108%,99.4%,96%,105%,104%
O=C(N/N=C/c1cccc(O)c1O)c1ccccc1,18.2%,32.1%,4.99% (active),30.1%,4.38% (active),41.2%,6.87% (active),16.2%,66.1%,11%,15.5%,31.3%,28.8%,33.5%,3.07% (active),9.39% (active),8.51% (active),25.9%
CCOC(=O)OCC(=O)[C@@]1(O)CC[C@H]2[C@@H]3CCC4=CC(=O)CC[C@]4(C)[C@H]3[C@@H](O)C[C@@]21C,109%,64.3%,94.5%,83.2%,104%,68.4%,87.5%,112%,123%,91%,91.4%,101%,111%,98.3%,94.9%,98.3%,,106%
CCn1cnc(C[C@H](NC(=O)[C@H](CCCCNC(=O)Nc2cc(C(F)(F)F)cc(C(F)(F)F)c2)NC(=O)Nc2cc(C(F)(F)F)cc(C(F)(F)F)c2)C(=O)OC)c1,-29% [100 µM] (active),-42.4% [100 µM] (active),-9.32% [100 µM] (active),-67.9% [100 µM] (active),-17.2% [100 µM] (active),-23.7% [100 µM] (active),-23.5% [100 µM] (active),-90.2% [100 µM] (active),-7.06% [100 µM] (active),51.5% [100 µM],-62.8% [100 µM] (active),-35.3% [100 µM] (active),-65.4% [100 µM] (active),-40.9% [100 µM] (active),-47% [100 µM] (active),-100% [100 µM] (active),-20.8% [100 µM] (active),-43% [100 µM] (active)
O[N+]1=CC=CCC1=S.On1ccccc1=S.[Zn],-4.29% (active),-32.6% (active),-50.4% (active),-83.1% (active),-95.6% (active),-96.6% (active),-81.2% (active),-97.4% (active),7.55% (active),-46.8% (active),-84.9% (active),-84% (active),-82.8% (active),-77.2% (active),-75.6% (active),-88.1% (active),-76.3% (active),-88.3% (active)
COc1cc(NC(C)CCCN)c2nc(C)ccc2c1Oc1ccc(F)cc1 (stereo not given),60.9%,70.3%,77.4%,83.4%,62.6%,105%,56.2%,71.3%,49.7%,77.6%,87.4%,70.5%,104%,67%,62.1%,33.9%,21.6%,78.9%
CCc1nn2c(-c3ccc(Cl)cc3C)c(-c3cc(OC)c(OC)c(OC)c3)nc2s1,48.3%,63.8%,103%,92.9%,54%,94.5%,73.1%,72.6%,48.5%,78.3%,58.8%,101%,81.3%,82.5%,50.7%,60.5%,86.3%,89%
COc1ccc(C2=NN(C(C)=O)C(c3c(C)nn(-c4ccccc4)c3N3CCOCC3)C2)cc1 (stereo not given),90.5%,97.9%,94.4%,97.6%,89.5%,80.4%,103%,104%,96.7%,94.7%,93.3%,77%,97.2%,96.6%,91.7%,82.3%,102%,100%
COc1cc(/C=C/C(=O)c2c(C)n([O-])c3ccc(Cl)cc3[n+]2=O)cc(OC)c1OC,11.8%,72.6%,50.8%,98.2%,71%,104%,-62.2% (active),102%,70.5%,73.5%,58.6%,53.8%,84.1%,82.2%,42.2%,62.6%,106%,96.2%
CC(C)CC1NC(=O)C(CCCN)NC(=O)C(C(C)C)NC(=O)C2CCCN2C(=O)C(Cc2ccccc2)NC(=O)C(CC(C)C)NC(=O)C(CCCN)NC(=O)C(C(C)C)NC(=O)C2CCCN2C(=O)C(Cc2ccccc2)NC1=O (stereo not given),-38.7% (active),-54.9% (active),-42.1% (active),-44.7% (active),9.59% (active),-77.2% (active),-34.9% (active),-73.1% (active),-52.5% (active),0.435% (active),-37.2% (active),-77.7% (active),-83.6% (active),-75.6% (active),-61.5% (active),-92.2% (active),-36.2% (active),-75% (active)
O=C1c2cccc3c([N+](=O)[O-])ccc(c23)C(=O)N1CCCCl,-6.13% [100 µM] (active),-11.6% [100 µM] (active),-64.2% [100 µM] (active),-92.5% [100 µM] (active),-97% [100 µM] (active),-99.6% [100 µM] (active),-57.7% [100 µM] (active),-87.1% [100 µM] (active),23.3% [100 µM],-37.9% [100 µM] (active),-48.4% [100 µM] (active),-98.2% [100 µM] (active),-89.3% [100 µM] (active),-44.4% [100 µM] (active),-65.5% [100 µM] (active),-90.6% [100 µM] (active),-91.9% [100 µM] (active),-81.3% [100 µM] (active)
COc1cc(/C=C2\CN(S(=O)(=O)c3ccc(C)cc3)C/C(=C\c3cc(CN4CCOCC4)c(O)c(OC)c3)C2=O)cc(CN2CCOCC2)c1O,4.35% (active),-24.8% (active),2.94% (active),-26% (active),24.8%,42.6%,-17% (active),-17.3% (active),27.3%,5.42% (active),63.9%,-21.8% (active),-19.7% (active),3.91% (active),10.6%,-83.3% (active),-89.3% (active),-74.4% (active)
COc1ccc(NS(=O)(=O)N2CCCCC2)cc1,95.3%,102%,105%,117%,125%,99.6%,110%,107%,108%,116%,95.3%,104%,116%,98%,108%,103%,,110%
O=CNc1ccc2c(c1)Cc1cc([N+](=O)[O-])ccc1-2,31.6%,35.6%,41.3%,36.2%,74.5%,12.8%,30.7%,16.1%,40.1%,3.1% (active),29.1%,16.5%,-27.9% (active),32.4%,16.3%,11.7%,,13.9%
CSc1nc2nc3c(c(-c4ccc(C)cc4)c2c(=O)[nH]1)CN(C)C/C3=C\c1ccc(C)cc1,86.9%,84.2%,105%,115%,92.8%,112%,96.8%,116%,95.8%,94.7%,103%,114%,91.8%,103%,87%,101%,96.5%,101%
CCOC(=O)CCC(=O)O[C@H]1[C@H](O[C@@H]2[C@@H](C)[C@H](O[C@H]3C[C@@](C)(OC)[C@@H](O)[C@H](C)O3)[C@@H](C)C(=O)O[C@H](CC)[C@@](C)(O)[C@H](O)[C@@H](C)C(=O)[C@H](C)C[C@@]2(C)O)O[C@H](C)C[C@@H]1N(C)C,92%,97.2%,106%,106%,110%,113%,92.8%,125%,113%,108%,97.1%,97.3%,105%,107%,113%,99.7%,105%,111%

# Reference: PubChem BioAssay (NCI)
